The panel holds about 83,000 compounds, 20% with a hit somewhere; the sample as a whole holds those more often.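 A percent growth of 40 corresponds to 60% growth inhibition; 0 means no net growth; -100 means all cells died. Active threshold: below 10.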 A number with no mark means an inactive call. The source made the active and inactive calls.

Here are results for 27 compounds from PubChem BioAssay (NCI).

What all share (experiment): NCI-60 one-dose screen, 48 h (100 = growth as untreated, 0 = no growth, -100 = all killed)
Conditions in all cases: 10 µM unless noted

For assay [1], the system named is HCT-15 colon.
Assay [2] relates to HT29 colon.
Assay [3] concerns SNB-75 CNS.
Assay [4] concerns SNB-19 CNS.
Assay [5] deals with U251 CNS.
The test system of assay [6] is PC-3 prostate.
Assay [7] relates to SK-MEL-5 melanoma.
The subject of assay [8] is UACC-62 melanoma.
Assay [9] deals with LOX IMVI melanoma.
The subject of assay [10] is SK-MEL-28 melanoma.

On to `COc1cc(O)c2c(=O)c3c(CC=C(C)C)cc(OC)c(O)c3oc2c1`, for which the growth in assay [1] is 29.6%; in [2], 71.4%; in [3], 5.63% (active); in assay [4] it was 27.2%; in assay [5], 9.71% (active); in [6], 73.9%. The growth in [7] is 52.9%; in assay [8] it was 17%; in [9] it was 40.3%; in assay [10], 63%.

With `O=C(/C=C/C12c3ccccc3C(c3ccccc31)C1C(=O)NC(=O)C12)c1ccco1` (stereo not given), the growth is 21.7% in assay [1]; 13.1% in assay [2]; -2.52% (active) in assay [3]; 30.9% in assay [4]; 15.9% in [5]; 31.9% in assay [6]. Besides, the growth in [7] is 46%; in [8], 30.8%; in [9], 16.1%; in [10], 44.3%.

Take `COC(=O)c1ccc2cc(OC)c(OC)cc2c1`: the growth in assay [1] is 100%; in [2], 90.7%; in assay [3], 97.8%; in assay [4], 99.5%; in assay [5], 95.7%; in [6] it was 92.1%. The growth is 108% in [7], 104% in [8], 109% in assay [9] and 102% in assay [10].

As for `O=C1Nc2ccc(Cl)cc2/C1=C/c1ccc[nH]1`, the growth is 34.2% in assay [1]; 107% in assay [2]; 114% in [3]; 106% in assay [4]; 100% in assay [5]; 111% in assay [6]. For the same compound, the growth was 77.5% in assay [7], 102% in assay [8], 95.5% in [9] and 129% in assay [10].

As for `CCn1cc(C(=O)N/N=C/c2cccc(F)c2)c(=O)c2cc(F)c(N3CCNC(C)C3)c(F)c21` (stereo not given), the growth is -81.8% (active) in assay [1]; -87.2% (active) in [2]; 90.1% in assay [3]; -59.4% (active) in [4]; -74.3% (active) in assay [5]; 69.6% in assay [6]. For the same compound, the growth in [7] was 52.6%; in assay [8], 64.8%; in assay [9], -90.9% (active); in assay [10], -64.3% (active).

For the compound `CC1(C)N=C(N)N=C(N)N1c1cc(Cl)ccc1Cl`, the growth in assay [1] is 13%; in assay [2], 24.8%; in [3], 118%; in assay [4], 92.6%; in [5] it was 80%; in assay [6], 101%. Besides, the growth in assay [7] is 98.1%; in assay [8] it was 88.7%; in assay [9], 70.2%; in assay [10], 106%.

On to `CCOC(=O)NC(=S)n1oc(=O)c2ccccc21`, for which the growth in assay [1] is 103%; in assay [2], 105%; in [3], 94.7%; in assay [4], 104%; in assay [5], 98.6%; in assay [6] it was 98.3%. In addition, the growth in assay [7] is 108%; in [8], 93.3%; in assay [9], 96.8%; in assay [10] it was 103%.

As for `Fc1cccc(-c2nc(-c3c[nH]c4ncccc34)cs2)c1`, the growth in assay [1] was 82.9% [100 µM]; in assay [2], 76% [100 µM]; in assay [3], -14.1% [100 µM] (active); in assay [4], 70.8% [100 µM]; in [5] it was 33.7% [100 µM]; in assay [6], 59.6% [100 µM]. In addition, the growth was 50.6% [100 µM] in assay [7], 73.1% [100 µM] in assay [8], 74.3% [100 µM] in [9] and 89.2% [100 µM] in assay [10].

Regarding `C=CC(CC(c1ccccc1)(c1ccccc1)c1ccccc1)N(CC)CC` (stereo not given), the growth in assay [1] was 41.4%; in assay [2], 16.2%; in [3] it was 68.1%; in assay [4], 98.3%; in assay [5], 62%; in assay [6], 44.9%. Also, the growth in assay [7] is 13.5%; in assay [8], 44.2%; in assay [9] it was 71.6%; in assay [10], 61.6%.

With `COc1ccc(C2[C@@H](Cl)C(=O)N2c2cc(OC)c(OC)c(OC)c2)cc1Cl` (stereo not given in full), the growth is 11% in [1]; -3.88% (active) in assay [2]; 75.7% in [3]; 32.1% in assay [4]; 5.8% (active) in [5]; 25.1% in [6]. For the same compound, the growth in [7] is -23.8% (active); in [8], 36.3%; in assay [9], 20.9%; in [10], 69.6%.

Regarding `NS(=O)(=O)c1ccc(C(=O)N=Nc2c(O)[nH]c3ccc(Cl)cc23)cc1`, the growth in assay [1] is 99.4%; in assay [2] it was 99.7%; in assay [3], 89%; in assay [4], 91.3%; in [5] it was 99.7%; in [6], 97.4%. Further, the growth in assay [7] was 103%; in assay [8], 105%; in assay [9], 102%; in assay [10], 114%.

On to `O=C(O)CC(C(=O)O)/C(=C\c1ccccc1)c1ccccc1` (stereo not given), for which the growth in assay [1] is 107%; in assay [2] it was 114%; in assay [3], 83.2%; in [4] it was 109%; in [5] it was 99.8%; in assay [6], 96.6%. Moreover, the growth in [7] is 94.8%; in assay [8], 101%; in assay [9] it was 99.1%; in assay [10], 103%.

For the compound `CC/C(=C(\c1ccc(Cl)cc1)c1ccc(OCCN2CCCCC2)cc1)c1ccc(O)cc1`, the growth is 2.22% (active) in [1]; -37.2% (active) in [2]; 40.5% in assay [3]; 61.1% in assay [4]; 0.575% (active) in [5]; 30.4% in [6]. Besides, the growth in [7] was 2.53% (active); in [8], 71%; in assay [9], -91.5% (active); in [10] it was -63.4% (active).

For the compound `Cn1cc(-c2nonc2-c2c[nH]c3ccccc23)c2cc(Br)ccc21`, the growth is 18.5% in assay [1]; 8.18% (active) in assay [2]; 46.3% in [3]; 49.7% in [4]; 29.8% in assay [5]; 41.7% in [6]. Besides, the growth in [7] was 48%; in assay [8], 34.2%; in [9] it was 19%; in [10], 60.8%.

As for `COc1ccc(Nc2ncc(I)c(NCCCNC(=O)C3CCC3)n2)cc1`, the growth was -18.8% (active) in assay [1]; 12.5% in [2]; 39.4% in assay [3]; 24.5% in [4]; 2.43% (active) in assay [5]; 23.8% in [6]. The growth in assay [7] was 23.3%; in assay [8], 22.9%; in assay [9], -11.3% (active); in assay [10], 43.4%.

`CCOC(=O)/C=C1\S/C(=N\Nc2cc(=O)[nH]c3ccc(Br)cc23)N(c2ccccc2)C1=O`: the growth was 42.3% in assay [1]; 104% in assay [2]; 80.4% in [3]; 90.4% in assay [4]; 77.1% in [5]; 44.1% in [6]. The growth in assay [7] is 98.3%; in assay [8], 78.6%; in [9], 90.6%; in assay [10], 95.3%.

Turning to `Cc1cccc(NC(=O)Cn2cc(CN3CCN(c4ccnc5cc(Cl)ccc45)CC3)nn2)c1`, the growth was 88.8% in assay [1]; 98.5% in assay [2]; 75% in assay [3]; 89.6% in assay [4]; 93% in [5]; 63.3% in [6]. In addition, the growth in assay [7] is 68.8%; in [8], 73%; in assay [9], 81.6%; in assay [10], 102%.

As for `C=C1C(=O)O[C@H]2[C@H]1CC/C(COC(=O)C(=O)c1c[nH]c3ccc(Cl)cc13)=C\CC[C@@]1(C)O[C@@H]21`, the growth in [1] was -58.4% (active); in assay [2], -52.7% (active); in [3] it was -97% (active); in [4] it was -71.6% (active); in [5] it was -93.1% (active); in [6], -74.4% (active). Besides, the growth was -97.6% (active) in [7], -81.8% (active) in assay [8], -92.7% (active) in assay [9] and -72.4% (active) in [10].

With `COc1cc(Cc2cc(OC)c(O)c(OC)c2)cc(OC)c1O`, the growth is 60.9% in assay [1]; 110% in assay [2]; 82.2% in assay [3]; 102% in [4]; 102% in [5]; 80.2% in assay [6]. The growth in assay [7] was 101%; in assay [8], 94.9%; in [9] it was 80.7%; in assay [10] it was 82.4%.

As for `COc1cc2c(cc1-c1c(C)noc1C)ncc1nc(CN3CCOCC3)n([C@H](C)COC(F)F)c12`, the growth in assay [1] is 23%; in assay [2], 12.1%; in [3], 3.11% (active); in assay [4], 45.1%; in [5], 61.3%; in [6] it was 32.3%. Also, the growth was 19.8% in assay [7], 17.4% in assay [8], 12.1% in assay [9] and 59.3% in assay [10].

With `CC(C)Cc1nc(Nc2ccccc2)[nH]c(=O)c1C#N`, the growth was 60.5% in assay [1]; 51.7% in assay [2]; 62.4% in [3]; 54.8% in assay [4]; 55.8% in assay [5]; 38% in [6]. Besides, the growth is 48.7% in [7], 19.5% in assay [8], 48.7% in [9] and 55.9% in assay [10].

Regarding `COc1ccc2c(c1)CC[C@@H]1[C@@H]2CC[C@]2(C)c3c(cc(C#N)c4c3sc3ccccc34)C[C@@H]12`, the growth was 104% in [1]; 100% in assay [2]; 86% in assay [3]; 104% in [4]; 104% in [5]; 85.5% in [6]. Besides, the growth is 95.9% in [7], 99.5% in assay [8], 96.8% in assay [9] and 110% in [10].

For `Cc1oc(-c2ccc(Cl)cc2)nc1C1=NN(C(=O)c2ccncc2)C(c2ccccc2)C1` (stereo not given), the growth in assay [1] was 91.3%; in assay [2], 96.6%; in assay [3], 92.8%; in [4] it was 80.3%; in assay [5], 92.8%; in assay [6], 83.7%. For the same compound, the growth in assay [7] was 97.3%; in assay [8] it was 72.9%; in assay [9], 92.7%; in assay [10], 89.7%.

For `C=C1C(=O)O[C@H]2[C@H]1CC/C(COC(=O)NCc1ccc(Cn3c(=O)sn(-c4ccccc4)c3=O)cc1)=C\CC[C@@]1(C)O[C@@H]21`, the growth was 32.4% in [1]; 20.1% in assay [2]; 9.33% (active) in [3]; 92.4% in assay [4]; 40.4% in assay [5]; 64% in assay [6]. Also, the growth in assay [7] is 95.1%; in assay [8], 48.2%; in assay [9], 6.38% (active); in assay [10], 47%.

Turning to `CCOC(=O)c1cnn(CC(C)O)c1NC(=O)NCc1ccccc1C(F)(F)F` (stereo not given), the growth is 101% in assay [1]; 82.1% in [2]; 93.6% in assay [3]; 103% in assay [4]; 101% in assay [5]; 107% in assay [6]. Besides, the growth was 102% in assay [7], 91.8% in [8], 100% in assay [9] and 103% in [10].

On to `COc1cc2c(c(OC)c1OC)CCC(c1cccc(C(=O)Nc3ccc(Br)cc3)c1)O2` (stereo not given), for which the growth was 61% in [1]; 65.7% in [2]; 61.8% in [3]; 65.8% in assay [4]; 75.5% in assay [5]; 39.4% in assay [6]. Also, the growth in assay [7] was 55%; in assay [8], 53%; in assay [9] it was 65.2%; in assay [10], 76.9%.

Consider `CC(C)(C)CC(C)(C)Nc1c(-c2c(O)c3ccccc3oc2=O)nc2sc3ccccc3n12`, for which the growth in assay [1] is 20%; in assay [2], 34.8%; in [3], 49.7%; in [4], 26.1%; in assay [5], 25.5%; in assay [6], 34.9%. For the same compound, the growth in assay [7] was 42%; in [8], 30.4%; in [9], 36.4%; in assay [10], 58.2%.
